RGS7-Gao reg = RGS7-Galphao binding modulators, primary screen, biochemical, multiplexed bead flow cytometry | actives lie on both sides | binding response (% of control), % at 10 µM | actives 0.35% (n = 220,000) | AID 1439, 2008; in the data active = binding response below about 49% or above about 150%;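 also: fluorescent Galphao held in activated GDP-AlF4 state binding bead-coupled RGS7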
RGS4-Gao reg = modulators of RGS4 binding to Galphao, primary screen, biochemical, multiplexed bead flow cytometry. binding response (% of control), % at 10 µM. actives 0.33% (n = 220,000). actives lie on both sides. AID 1415, 2008. Guanine nucleotide-binding protein G(o) subunit alpha (Homo sapiens), P09471; in the data active = binding response below about 49% or above about 150%; inactive = in between;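 also: fluorescent Galphao activated with aluminum fluoride binding bead-coupled RGS4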
RGS8-Gao reg = RGS8-Galphao binding modulators, primary screen, biochemical, multiplexed bead flow cytometry; actives lie on both sides; response (percent of control binding), % at 10 µM; actives 0.34% (n = 220,000); in the data active = response below about 60% or above about 140%; inactive = in between;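 also: Galphao activated as the GDP aluminium fluoride complex binding bead-coupled RGS8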
GSH fluor = compound fluorescence on glutathione beads, profiling panel, artefact control, biophysical, 488/530 nm, flow cytometry | actives 0.25% (n = 190,000) | GSH beads flow cytometry, compound fluorescence 488/530 nm; stronger effect = higher value | fluorescence (KMESF) at 10 µM | AID 1776, 2009; in the data active = fluorescence above about 89;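 also: glutathione beads carrying GST-tagged Bcl family fusion proteins plus one bare bead set; values are compound well signal with DMSO vehicle wells as background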
Avidin bead fluor = green autofluorescence of compounds with avidin beads – biophysical, 488/530 nm, flow cytometry, artefact control, profiling panel; fluorescence (KMESF) at 10 µM; compound fluorescence 488/530 nm; stronger effect = higher value; actives 0.38% (n = 220,000); in the data active = fluorescence above about 47
RGS16-Gao HTS = modulators of RGS16 binding to Galphao, primary screen, biochemical, human proteins, multiplexed bead flow cytometry; Regulator of G-protein signaling 16 (Homo sapiens) + Guanine nucleotide-binding protein …; AID 1441, 2008; binding response (% of control), % at 10 µM; bead-based flow cytometry RGS16-Galphao binding, fluorescence; actives lie on both sides; actives 0.38% (n = 220,000);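 also: Galphao activated by GDP with aluminum fluoride before binding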
Target sequence (O15492 whole entry, looked up): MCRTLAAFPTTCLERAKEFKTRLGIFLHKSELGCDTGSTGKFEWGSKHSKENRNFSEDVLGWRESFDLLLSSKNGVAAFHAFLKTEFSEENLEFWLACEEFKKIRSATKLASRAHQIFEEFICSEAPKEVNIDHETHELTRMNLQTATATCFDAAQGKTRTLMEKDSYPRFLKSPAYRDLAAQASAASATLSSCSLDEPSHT
Target sequence (P09471 whole entry, looked up): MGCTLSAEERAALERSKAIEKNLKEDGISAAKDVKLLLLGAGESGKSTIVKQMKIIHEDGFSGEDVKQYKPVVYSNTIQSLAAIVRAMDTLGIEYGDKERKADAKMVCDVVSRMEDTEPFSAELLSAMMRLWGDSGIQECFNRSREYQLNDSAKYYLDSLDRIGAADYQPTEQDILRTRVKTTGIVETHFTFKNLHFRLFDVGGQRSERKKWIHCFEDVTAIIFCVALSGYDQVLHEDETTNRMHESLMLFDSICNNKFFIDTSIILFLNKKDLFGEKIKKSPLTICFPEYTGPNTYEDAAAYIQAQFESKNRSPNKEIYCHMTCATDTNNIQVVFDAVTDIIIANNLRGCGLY
RGS4-Gao HTS = modulators of RGS–Galpha-o binding, primary screen, biochemical, multiplexed beads, flow cytometry, RGS4/7/8/16/19; RGS4–Galpha-o binding response, % at 10 µM; actives 99% (n = 1,600); shares compounds with RGS16-Gao HTS; multiplexed bead flow cytometry;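 also: fluorescently labeled Galpha-o bound to GDP with aluminium fluoride binding biotinylated RGS beads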
Avidin counter = disruption of biotin probe capture by avidin, counter-screen for RGS protein interaction modulators, biochemical, flow cytometry, bead-based. shares compounds with RGS16-Gao HTS. streptavidin beads, fluorescein-biotin binding. inhibition, % at 10 µM. 1,700 tested, under 10 active;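 active = inhibition above 50%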;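 also: median green fluorescence of gated singlet beads compared with DMSO control wells; 0% = DMSO wells and 100% = complete loss of bead fluorescence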
RGS8-Gao confirm = RGS8-Galphao binding modulators, confirmation, biochemical, multiplexed bead flow cytometry, single concentration | actives 3% (n = 1,700) | binding response (% of control), % at 10 µM | shares compounds with RGS16-Gao HTS | bead-based flow cytometry RGS8-Galphao binding, fluorescence; actives lie on both sides | AID 1836, 2009; in the data active = binding response below about 72% or above about 130%; inactive = in between;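 also: Galphao activated as GDP AlF4 complex before binding bead RGS8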
RGS7-Gao confirm = RGS7-Galphao binding modulators, confirmation, biochemical, multiplexed bead flow cytometry, single concentration | shares compounds with RGS16-Gao HTS | bead-based flow cytometry RGS7-Galphao binding; actives lie on both sides | response (percent of control binding), % at 10 µM | actives 7.8% (n = 1,700); in the data active = response below about 75% or above about 130%; inactive = in between;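 also: fluorescent Galphao activated with GDP and aluminum fluoride binding bead-coupled RGS7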
RGS16-Gao conf = modulators of RGS16-Galphao protein binding, confirmation, biochemical, single concentration, multiplexed bead flow cytometry; shares compounds with RGS16-Gao HTS; bead-based flow cytometry; actives lie on both sides; response (% of control binding), % at 10 µM; actives 4% (n = 1,700); AID 1838, 2009; in the data active = response below about 74% or above about 130%; inactive = in between;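 also: Galphao activated as the GDP aluminium fluoride complex binding bead-coupled RGS16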
RGS4-Gao single = modulators of RGS4-Galphao protein binding, confirmation, biochemical, single concentration, multiplexed bead flow cytometry | shares compounds with RGS16-Gao HTS | actives lie on both sides | binding response (% of control), % at 10 µM | actives 4% (n = 1,700); in the data active = binding response below about 74% or above about 130%; inactive = in between
RGS19-Gao conf = regulators of RGS19-Galphao binding, confirmation, biochemical, single point, multiplexed bead flow cytometry; actives 5% (n = 1,700); shares compounds with RGS16-Gao HTS; bead-based flow cytometry RGS19-Galphao binding; actives lie on both sides; response (percent of control binding), % at 10 µM; in the data active = response below about 50% or above about 160%; inactive = in between;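 also: 100% = no compound control and 0% = blank background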
An asterisk follows results filed as active; [ ] = dose if it differs, or a comment. An excerpt weighted towards active compounds, which were near 1.2% of everything screened. Unless noted, no rule for the calls is given here.

How did Cc1ccc(-c2nc(-c3ccccc3)no2)cc1 do in these assays?
RGS7-Gao reg: 98.1; RGS4-Gao reg: 105.3; RGS8-Gao reg: 104.0; GSH fluor: 27; Avidin bead fluor: 6; RGS16-Gao HTS: 106.6

How did COc1ccc(CNn2c(-c3cccs3)nc3ccccc3c2=O)cc1OC do in these assays?
RGS7-Gao reg: 101.6; RGS4-Gao reg: 100.4; RGS8-Gao reg: 100.3; GSH fluor: 12; Avidin bead fluor: 9; RGS16-Gao HTS: 100.4

What do the screens show for `CN(C)c1ccc(NC(=O)C2CCCN(S(=O)(=O)c3ccccc3)C2)cc1` (stereo unspecified)?
RGS7-Gao reg: 96.9; RGS4-Gao reg: 95.5; RGS8-Gao reg: 96.7; GSH fluor: 16; Avidin bead fluor: 9; RGS16-Gao HTS: 96.8

Results for COc1ccc(-c2nc(C)sc2C)cc1 ?
RGS7-Gao reg: 118.2; RGS4-Gao reg: 114.7; RGS8-Gao reg: 142.3*[activator]; GSH fluor: 7; Avidin bead fluor: 3; RGS16-Gao HTS: 266.4; RGS4-Gao HTS: 114.7*; Avidin counter: -0.8; RGS8-Gao confirm: 98.4; RGS7-Gao confirm: 102.2; RGS16-Gao conf: 101.7; RGS4-Gao single: 100.5; RGS19-Gao conf: 95.9

What do the screens show for `O=C(c1ccco1)N1CCN(c2ccc([N+](=O)[O-])c(N3CCOCC3)c2)CC1`?
RGS7-Gao reg: 30.9*; RGS4-Gao reg: 42.8*; RGS8-Gao reg: 51.3*; GSH fluor: 13; Avidin bead fluor: 4; RGS16-Gao HTS: 50.5; Avidin counter: -1.8; RGS8-Gao confirm: 100.1; RGS7-Gao confirm: 61.0*; RGS16-Gao conf: 82.6; RGS4-Gao single: 77.3; RGS19-Gao conf: 65.9

What do the screens show for `COC(=O)c1ccccc1COn1c(=O)c[n+]([O-])c2ccccc21`?
RGS7-Gao reg: 158.1*[activator]; RGS4-Gao reg: 231.2*[activator]; RGS8-Gao reg: 91.4; GSH fluor: 19; Avidin bead fluor: 45; RGS16-Gao HTS: 187.0; Avidin counter: 0.2; RGS8-Gao confirm: 100.7; RGS7-Gao confirm: 99.5; RGS16-Gao conf: 98.8; RGS4-Gao single: 102.7; RGS19-Gao conf: 95.7

Screens: PubChem, NMMLSC
